Where “and” joins values, the source holds several entries; their conditions need not be identical. Equal entries are not always repeated. Inconclusive results are not listed. A structure can be active in one record and inactive in another. Calls of active or inactive are those of the source. Calls come from the whole dose curve; as a rule, active = well fitted inhibition curve with a large enough effect; inconclusive = small, poorly fitted or top-dose-only effect; inactive = flat fitted curve, though single readings scatter.
Experiments:
W2 = assay: qHTS profiling for inhibitors of Plasmodium falciparum proliferation (AID 504749); note: potency is the fitted concentration of half-maximal effect; conditions: P. falciparum in erythrocytes, SYBR Green DNA, 72 h; series mostly up to 28.7 µM
Summary of the method: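 SYBR Green fluorescence of parasite DNA, read after lysis and overnight dark incubation, measured growth over 72 h in erythrocyte culture at 0.3% parasitemia and 2.5% hematocrit. Data normalised to DMSO and 0.29 uM artemisinin, with plate-drift correction.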

CRL-7250 = normal cell line; assay: Cytotoxic Profiling of Annotated Libraries Using Quantitative High-Throughput Screening (AID 1296008); conditions: Five cell lines viability, CellTiter-Glo ATP luminescence, 48-72 h; max response: active compounds read low; note: potency is the fitted concentration of half-maximal effect; for max response: % is set by controls: 0 for no effect and ±100 for the full control effect
Summary of the method: (§1)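 Cytotoxicity was measured as CellTiter-Glo ATP luminescence, read after 10 min at room temperature. Compound treatment of the cells lasted 48 or 72 hr at 37 degrees Celsius in a qHTS format.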

HEK293 = assay: as above; conditions: Five cell lines viability, CellTiter-Glo ATP luminescence, 48-72 h; max response: active compounds read low
Summary of the method: as §1

HaCat [1] = assay: as above; conditions: Five cell lines viability, CellTiter-Glo ATP luminescence, 48-72 h; max response: active compounds read low
Summary of the method: as §1

KB-3-1 = assay: as above; conditions: Five cell lines viability, CellTiter-Glo ATP luminescence, 48-72 h; max response: active compounds read low
Summary of the method: as §1

NIH3T3 = assay: as above; conditions: Five cell lines viability, CellTiter-Glo ATP luminescence, 48-72 h; max response: active compounds read low
Summary of the method: as §1

HEK293T = assay: qHTS assay to identify novel small-molecules to repurpose for Merkel cell carcinoma treatment (AID 1296009); conditions: MCC and control cell lines, CellTiter-Glo viability, 72 h; at 44.8 µM (top of the series) unless noted; for activity change, negative = cytotoxicity: % is set by controls: 0 for no effect and ±100 for the full control effect
Summary of the method: (§2)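 Cell viability, measured as CellTiter-Glo luminescence, was normalized between DMSO and no-cell wells. The cells had been exposed to 8- or 11-point compound dilutions for 72 hr at 37 degree celsius.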

MCC-13 = assay: as above; conditions: MCC and control cell lines, CellTiter-Glo viability, 72 h; series mostly up to 46 µM
Summary of the method: as §2

MCC-26 = assay: as above; conditions: MCC and control cell lines, CellTiter-Glo viability, 72 h; series mostly up to 46 µM
Summary of the method: as §2

HACAT [2] = assay: as above; conditions: MCC and control cell lines, CellTiter-Glo viability, 72 h; at 44.8 µM (top of the series) unless noted
Summary of the method: as §2
Note: nearly all actives have a fitted effect of over 60% in size.

CCCN(CCC)CCc1cccc2c1CC(=O)N2
inactive: Potency (W2) | max response (CRL-7250) 1.13% | outcome (HEK293) | max response (HaCat [1]) -2.54% | max response (KB-3-1) -0.569% | max response (NIH3T3) -15.5% | outcome (HEK293T) | Potency (MCC-13) | Potency (MCC-26)

CN1C(=O)CC[C@H]1c1cccnc1
inactive: max response (CRL-7250) -11.6% | max response (HEK293) -8.79% | outcome (HaCat [1]) | max response (KB-3-1) 0.0726% | max response (NIH3T3) -5.17% | outcome (HACAT [2]) | Potency (MCC-13) | Potency (MCC-26)

CCN1CCC[C@H]1CNC(=O)c1c(O)c(Cl)cc(Cl)c1OC
inactive: Potency (W2) | outcome (CRL-7250) | outcome (HEK293) | outcome (HaCat [1]) | max response (KB-3-1) -13.7% | max response (NIH3T3) 1.49% | outcome (HACAT [2]) | outcome (HEK293T) | Potency (MCC-13) | Potency (MCC-26)

CC(C(=O)O)c1ccc(CC2CCCC2=O)cc1 (stereo unspecified)
inactive: Potency (W2) | max response (CRL-7250) 2.29% | outcome (HEK293) | max response (HaCat [1]) -3.69% | max response (KB-3-1) -8.05% | max response (NIH3T3) -16.1% | outcome (HEK293T) | Potency (MCC-13) | Potency (MCC-26)

Cc1ccc(Cl)c(Nc2ccccc2C(=O)O)c1Cl
inactive: Potency (W2) | max response (CRL-7250) 2.33% | outcome (HEK293) | max response (HaCat [1]) -3.9% | max response (KB-3-1) -10.1% | max response (NIH3T3) 3.05% | outcome (HEK293T) | Potency (MCC-13) | Potency (MCC-26)

NC(=Nc1ccccc1)Nc1ccccc1
inactive: max response (CRL-7250) -3.1% | outcome (HEK293) | max response (HaCat [1]) 2.68% | outcome (HaCat [1]) | max response (KB-3-1) -0.105% | max response (NIH3T3) -0.581% | outcome (NIH3T3) | outcome (HACAT [2]) | outcome (HEK293T) | Potency (MCC-13) | Potency (MCC-26)
active: Potency (W2) 9.53 µM

COc1cc(Cc2cnc(N)nc2N)cc(OC)c1OC
inactive: outcome (CRL-7250) | outcome (HEK293) | outcome (HaCat [1]) | max response (KB-3-1) 8.08% | max response (NIH3T3) -0.336% | outcome (HACAT [2]) | outcome (HEK293T) | Potency (MCC-13) | Potency (MCC-26)

C[C@]12C=CC(=O)C=C1CC[C@H]1[C@@H]3C[C@@H](O)[C@](O)(C(=O)CO)[C@@]3(C)C[C@H](O)[C@@]12F
inactive: max response (CRL-7250) 3.67% | outcome (HEK293) | max response (HaCat [1]) -5.14% | max response (KB-3-1) 41.4% | outcome (NIH3T3) | outcome (HEK293T) | Potency (MCC-13) | Potency (MCC-26)

CC(=O)OCC1=C(C(=O)O)N2C(=O)[C@@H](NC(=O)Cc3cccs3)[C@H]2SC1
inactive: Potency (W2) | max response (CRL-7250) 1.94% | max response (HEK293) -2.75% | outcome (HaCat [1]) | max response (KB-3-1) 1.19% | outcome (NIH3T3) | outcome (HACAT [2]) | Potency (MCC-13) | Potency (MCC-26)

NCCCNCCSP(=O)(O)O
inactive: Potency (W2) | outcome (CRL-7250) | max response (HEK293) -18.5% | outcome (HaCat [1]) | max response (KB-3-1) -4.63% | outcome (NIH3T3) | outcome (HACAT [2]) inactive [at 9.27 µM] | activity change, negative = cytotoxicity (MCC-13) 18.6% [at 9.22 µM] | activity change, negative = cytotoxicity (MCC-26) 11.5% [at 9.22 µM]

Cc1ccc(S(=O)(=O)NC(=O)NN2CCCCCC2)cc1
inactive: Potency (W2) | outcome (CRL-7250) | max response (HEK293) -0.0062% | max response (HaCat [1]) 3.13% | max response (KB-3-1) 3.88% | max response (NIH3T3) 0.771% | Potency (MCC-13) | Potency (MCC-26)

c1ccc2c(c1)CCCC2C1=NCCN1 (stereo unspecified)
inactive: max response (CRL-7250) 0.704% | max response (HEK293) 3.92% | outcome (HaCat [1]) | max response (KB-3-1) 10.6% | outcome (NIH3T3) | outcome (HACAT [2]) | Potency (MCC-13) | Potency (MCC-26)

CCCNC(C)C(=O)Nc1ccccc1C (stereo unspecified)
inactive: max response (CRL-7250) -2.89% | max response (HEK293) 1.1% | outcome (HaCat [1]) | max response (KB-3-1) 7.86% | max response (NIH3T3) -0.782% | outcome (HACAT [2]) | Potency (MCC-13) | Potency (MCC-26)

O=C(CCNNC(=O)c1ccncc1)NCc1ccccc1
inactive: max response (CRL-7250) 0.469% | max response (HEK293) -20% | max response (HaCat [1]) -22% | max response (KB-3-1) 4.64% | max response (NIH3T3) -21.8% | Potency (MCC-13) | Potency (MCC-26)

CCCN(CCC)C(=O)C(CCC(=O)O)NC(=O)c1ccccc1 (stereo unspecified)
inactive: max response (CRL-7250) -4.87% | outcome (HEK293) | max response (HaCat [1]) 4.34% | max response (KB-3-1) 20.1% | max response (NIH3T3) -2.14% | outcome (HEK293T) | Potency (MCC-13) | Potency (MCC-26)

C(=C\c1ccccc1)/CN1CCN(C(c2ccccc2)c2ccccc2)CC1
active: Potency (HEK293) 15 µM
inactive: outcome (CRL-7250) | max response (HaCat [1]) -6.19% | max response (KB-3-1) 4.11% | max response (NIH3T3) -6.19% | Potency (MCC-13) | Potency (MCC-26)

Cc1scc2c1N(C(=O)CN1CCN(C)CC1)c1ccccc1NC2=O
inactive: Potency (W2) | max response (CRL-7250) -1.88% | max response (HEK293) -0.369% | outcome (HaCat [1]) | max response (KB-3-1) 6.97% | max response (NIH3T3) -7.24% | outcome (HACAT [2]) | Potency (MCC-13) | Potency (MCC-26)

NC/C=C/C(=O)O
inactive: Potency (W2) | max response (CRL-7250) -5.1% | outcome (HEK293) | outcome (HaCat [1]) | max response (KB-3-1) 3.52% | max response (NIH3T3) -7.89% | outcome (HACAT [2]) | outcome (HEK293T) | Potency (MCC-13) | Potency (MCC-26)

CNC1(C)C2CCC(C2)C1(C)C (stereo unspecified)
inactive: max response (CRL-7250) -2.13% | max response (HEK293) -9.06% | outcome (HaCat [1]) | max response (KB-3-1) 0.165% | outcome (NIH3T3) | outcome (HACAT [2]) | Potency (MCC-13) | Potency (MCC-26)

C[C@H](CS)C(=O)N1CCC[C@H]1C(=O)O
inactive: Potency (W2) | max response (CRL-7250) 1.04% | max response (HEK293) -1.78% | max response (HaCat [1]) 2.06% | max response (KB-3-1) 0.626% | max response (NIH3T3) -6.68% | Potency (MCC-13) | Potency (MCC-26)

CN(C)CCOC(=O)COc1ccc(Cl)cc1
inactive: Potency (W2) | max response (CRL-7250) -13.3% | max response (HEK293) 2.83% | outcome (HaCat [1]) | max response (KB-3-1) -1.09% | max response (NIH3T3) 0.547% | outcome (HACAT [2]) | Potency (MCC-13) | Potency (MCC-26)

Nc1c2c(nc3ccccc13)CCCC2O (stereo unspecified)
inactive: Potency (W2) | max response (CRL-7250) -0.206% | outcome (HEK293) | outcome (HaCat [1]) | max response (KB-3-1) -6.2% | max response (NIH3T3) 4.53% | outcome (HACAT [2]) | outcome (HEK293T) | Potency (MCC-13) | Potency (MCC-26)

CN=C(NC#N)NCCSCc1nc[nH]c1C
inactive: Potency (W2) | outcome (CRL-7250) | outcome (HEK293) | outcome (HaCat [1]) | max response (KB-3-1) -9.62% | max response (NIH3T3) -0.832% | outcome (HACAT [2]) | outcome (HEK293T) | Potency (MCC-13) | Potency (MCC-26)

CC(=O)OC(C)C[N+](C)(C)C (stereo unspecified)
inactive: max response (CRL-7250) 1.65% | max response (HEK293) 3.97% | outcome (HaCat [1]) | max response (KB-3-1) 6% | max response (NIH3T3) 2.06% | outcome (HACAT [2]) | Potency (MCC-13) | Potency (MCC-26)

NC(Cc1ccc(Cl)cc1)C(=O)O (stereo unspecified)
inactive: Potency (W2) | max response (CRL-7250) -4.47% | outcome (HEK293) | outcome (HaCat [1]) | max response (KB-3-1) -13.5% | max response (NIH3T3) 4.7% | outcome (HACAT [2]) inactive [at 0.588 µM] | outcome (HEK293T) inactive [at 0.588 µM] | activity change, negative = cytotoxicity (MCC-13) 20.3% [at 0.597 µM] | activity change, negative = cytotoxicity (MCC-26) 17.1% [at 0.597 µM]

FC(F)(F)c1ccccc1-n1ccnc1
inactive: Potency (W2) | outcome (CRL-7250) | max response (HEK293) -1.59% | outcome (HaCat [1]) | max response (KB-3-1) 22% | max response (NIH3T3) -5.68% | outcome (HACAT [2]) | Potency (MCC-13) | Potency (MCC-26)

CCN1CCc2nc(N)oc2CC1
inactive: Potency (W2) | max response (CRL-7250) 2.68% | outcome (HEK293) | outcome (HaCat [1]) | max response (KB-3-1) 2.16% | max response (NIH3T3) -2.66% | outcome (HACAT [2]) | outcome (HEK293T) | Potency (MCC-13) | Potency (MCC-26)

CN(C)C(=O)Oc1cccc([N+](C)(C)C)c1
inactive: Potency (W2) | outcome (CRL-7250) | outcome (HEK293) | outcome (HaCat [1]) | max response (KB-3-1) 3.68% | max response (NIH3T3) 1.77% | outcome (HACAT [2]) | outcome (HEK293T) | Potency (MCC-13) | Potency (MCC-26)

CCCCOCCOCCOCc1cc2c(cc1CCC)OCO2
inactive: Potency (W2) | max response (CRL-7250) 0.375% | max response (HaCat [1]) 2.25% and -5.48% | max response (KB-3-1) -1.58% and -16.8% | max response (NIH3T3) -13.2% and 0.929% | Potency (MCC-13) | Potency (MCC-26)
active: Potency (CRL-7250) 61.8 µM

Cc1cc(C)c(/C=C2\C(=O)Nc3ccccc32)[nH]1
inactive: Potency (W2) | max response (CRL-7250) -6.15% | outcome (HEK293) | max response (HaCat [1]) -11.3% | max response (KB-3-1) -3.51% | max response (NIH3T3) -17.1% | outcome (HEK293T) | Potency (MCC-13) | Potency (MCC-26)
